Assay outcomes (PubChem)
ELG1 genotox = inducers of genotoxicity in HEK293T ELG1-luciferase cells | HEK293T ELG1-luciferase reporter, luminescence, 16 h | Potency, µM (titrated, usually from 46 µM), for the others: at the highest dose activity change, positive = activation, usual class: activators | 330,000 tested, 1.3% active | AID 504466; also: % of control where 0% means no effect; nearly all actives have a fitted effect of over 60% in size
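Cells (2,000/well) expressing the ELG1-luciferase fusion are dosed by pin tool and kept 16 hr at 37 °C, 5% CO2. Signal comes from ONE-Glo luciferase reagent after 30 min at room temperature.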
NPC1 prom act = NPC1 promoter activation; Huh7 NPC1 promoter luciferase reporter, 24 h; Potency, µM (highest dose often 9.22 µM), for the others: top-dose activation, hits mostly activators; 320,000 tested, 2.4% active; also: % of control where 0% means no effect; nearly all actives have a fitted effect of over 60% in size
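Huh7 reporter cells (NPC1 promoter driving luciferase) are dosed with compound for 24 h at 37 °C, 5% CO2; luciferase detection reagent is then added and luminescence measured after 10 min at ambient temperature.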
Rab9 promoter act = Rab9 promoter activation; 320,000 tested, 2.8% active; Huh7 Rab9 promoter-luciferase reporter, luminescence, 24 h; Potency, µM (doses to about 9.22 µM), without a hit: at the top dose activation, negative = inhibition, usual class: activators; AID 485297; also: % of control where 0% means no effect; nearly all actives have a fitted effect of over 60% in size
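Cell-based reporter: Huh7 stable for Rab9 promoter-driven luciferase, plated in reduced-serum medium with 10% FBS at 1500 cells/well, compound-treated 24 h at 37 °C, luminescence read after 10 min reagent.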
Luc counter = counter-screen: inhibitors of Kinase-Glo firefly luciferase | AID 1379 | Kinase-Glo luciferase, ATP luminescence, 8 min | Q27757 | Potency, µM (series often up to 38.3 µM), inactives show top-dose activity change, negative = inhibition, hits mostly inhibitors | 200,000 tested, 0.28% active; also: % is scaled to controls: 0 for no effect and ±100 for the full control effect; nearly all actives have a fitted effect of over 60% in size
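Substrate mix (final 50 mM imidazole pH 7.2, 50 mM KCl, 7 mM MgCl2, 10 uM ATP, 0.01% Tween 20, 0.05% BSA) plus pin-tool compound, then Kinase-Glo detection mix; 8 min ambient, luminescence read.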
FLuc counter = inhibits or activates purified firefly luciferase, miR-21 counter-screen; P08659; purified FLuc, Km substrates, luminescence inhibition; Potency, µM (titrated, usually from 57.5 µM), for the others: at the top dose activity change, negative = inhibition, usual class: inhibitors; 360,000 tested, 6.9% active; AID 588342;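 also: plate controls were vehicle for no effect and reference inhibitor for full effect; nearly all actives have a fitted effect of over 55% in size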
Target sequence (P08659 whole entry, looked up): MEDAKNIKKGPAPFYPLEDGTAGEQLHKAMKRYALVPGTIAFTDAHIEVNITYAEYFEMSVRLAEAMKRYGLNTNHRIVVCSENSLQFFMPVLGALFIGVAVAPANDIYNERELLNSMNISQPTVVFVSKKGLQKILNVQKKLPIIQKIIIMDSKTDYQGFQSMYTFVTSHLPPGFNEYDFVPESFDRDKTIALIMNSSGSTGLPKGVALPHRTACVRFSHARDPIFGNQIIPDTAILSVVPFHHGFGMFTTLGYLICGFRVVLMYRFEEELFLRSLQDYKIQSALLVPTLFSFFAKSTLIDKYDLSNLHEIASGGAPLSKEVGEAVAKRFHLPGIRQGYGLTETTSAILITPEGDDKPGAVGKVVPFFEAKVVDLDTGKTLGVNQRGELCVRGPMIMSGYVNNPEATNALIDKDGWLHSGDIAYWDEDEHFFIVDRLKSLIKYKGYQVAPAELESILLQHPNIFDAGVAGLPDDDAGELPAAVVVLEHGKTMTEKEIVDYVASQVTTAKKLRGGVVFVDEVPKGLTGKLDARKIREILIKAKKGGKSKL
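Purified P. pyralis luciferase (10nM final) with 10uM D-luciferin and 10uM ATP (Km levels) in 50mM Tris acetate pH 7.5, 10mM Mg acetate, 0.01% Tween-20, 0.05% BSA; qHTS 6-point titration, ~60 µM downward; luminescence read.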
SMN2 splice enh = SMN2 splice variant enhancement. HEK293 SMN2-luciferase splicing reporter, luminescence, 30-36 h. Potency, µM (highest dose often 46.1 µM), inactives show at the top dose activity change, positive = activation, most hits filed as activators. 210,000 tested, 2.8% active; also: % of control where 0% means no effect; nearly all actives have a fitted effect of over 55% in size
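qHTS luciferase splicing reporter: luminescence rises when SMN2 exon 7 is included in transfected HEK293 cells. Compound exposure lasted 30-36 h at 37C, with 4.5 mM final sodium butyrate as control, followed by a ONE-Glo read.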
Numbers without * were called inactive; ? = inconclusive; · = no result given; [ ] = another dose, or the depositor's remark. Compounds with a hit are over-represented: about 7.4% of the library has one in this group of screens. Calls follow the shape of the dose curve; as a rule, active = well fitted curve in the direction sought with a large enough effect; inconclusive = small, poorly fitted or top-dose-only effect, or another doubt; inactive = no such curve, though single readings can be large; an effect the other way counts as inactive or inconclusive. Potency is read from the fitted curve at half-maximal effect.

SMILES	ELG1 genotox	NPC1 prom act	Rab9 promoter act	Luc counter	FLuc counter	SMN2 splice enh
COc1ccc(C(=O)OCC(=O)NC2CC2)cc1OC	-1.4%	-1.9%	-3.0%	·	1.5%	·
O=C(NNc1nc2c(F)cccc2s1)C1COc2ccccc2O1 (stereo not given)	4.0%	7.4%	-3.6%	-0.7%	?	18.0%
C=CCn1c(COc2ccccc2)nnc1SCC(=O)N/N=C/c1ccc(C)cc1	2.7%	-7.3%	-0.4%	-4.4%	12µM*	17.6%
c1ccc(-c2cn3c4c(sc3n2)CCCC4)cc1	0.082µM*	0.447µM*	0.501µM*	11.2µM*	0.151µM*	?
O=C(CC(Nc1ccccc1)C(=O)O)c1ccccc1 (stereo not given)	?	3.16µM*	2.82µM*	?	0.849µM*	12.6µM*
COCCn1c(C)cc(/C=N/NC(=O)c2cc3ccccc3cc2O)c1C	1.2%	-2.9%	15.7%	·	15.1µM*	·
Cc1ccc(CSc2nc3c(c(N(C)C)n2)CCCC3)cc1	?	0.3%	-13.7%	1.5%	-2.7%	-8.0%
O=C(c1cnn(C(=O)c2ccc(O)cc2)c1)c1ccccc1O	-3.6%	1.7%	0.0%	-10.0%	3.79µM*	-5.7%
CCOc1ccccc1NC(=O)Nc1ccc2nc(N3CCN(C)CC3)cc(C)c2c1	·	·	·	·	5.36µM*	·
O=C(Nc1ccc2c(c1)OCO2)c1ccncc1	9.2%	14.5%	23.4%	-4.6%	-19.5%	2.4%
O=C(Nc1ccccc1-c1nc2ccccc2s1)c1ccco1	0.3%	2.3%	13.1%	9.9%	-1.0%	-29.6%
CCn1c(SCC(=O)NCc2ccco2)nc2ccccc2c1=O	-0.3%	-5.9%	0.0%	-1.7%	-2.1%	·
Cc1ccccc1N(CC(=O)Nc1ccc(F)cc1)S(C)(=O)=O	2.2%	-1.9%	-0.6%	-2.7%	1.6%	-2.0%
CCCOc1ccc(Cl)cc1/C=C1/C(=O)ON=C1C	-1.0%	6.1%	2.9%	·	-19.8%	·
Cn1c(=O)n(/N=C/c2ccccc2)c2ccccc21	2.5%	27.0%	17.0%	0.2%	15.1µM*	?
O=C(c1cccc(Cl)c1)n1nc(-c2cccnc2)nc1NCc1ccccc1	·	·	·	·	-7.0%	7.9%
COC(=O)C1=C(C)N(CC2CC2)C(=O)N[C@H]1CCc1ccccc1	·	·	·	0.5%	·	-1.4%
CC(C)(C)NC(=O)c1nc2ccccc2s1	5.1%	16.8%	4.0%	-1.5%	-26.4%	-11.5%
O=C(c1c(Cl)cccc1Cl)N1CCN(c2ccccn2)CC1	-11.0%	-8.0%	-6.8%	-2.7%	7.4%	?
CC(C)CCNC(=O)C(=O)Nc1c2c(nn1-c1ccccc1)CS(=O)(=O)C2	·	·	·	·	0.0%	·
CCCN(Cc1cccs1)C(=O)Nc1cc(C)cc(C)c1	·	·	·	·	-11.3%	·
COC(=O)c1sccc1-c1ccc(C(=O)Nc2cccc(Cl)c2)o1	14.3%	?	3.55µM*	2.6%	9.53µM*	?
O=C(Nc1ccc(O)cc1)c1c(O)c2c([nH]c1=O)CCCC2	?	1.26µM*	0.562µM*	-0.1%	6.01µM*	11.2µM*
Cc1cc(C)cc(-n2ccn(CC(=O)Nc3ccccc3C(F)(F)F)c(=O)c2=O)c1	·	·	·	·	0.5%	·
N/C(=N\OC(=O)c1ccccc1[N+](=O)[O-])c1cccnc1	?	16.0%	22.1%	-1.2%	?	24.2%
SMILES	ELG1 genotox	NPC1 prom act	Rab9 promoter act	Luc counter	FLuc counter	SMN2 splice enh
CCOc1ccc(C2c3[nH]c4ccccc4c3CCN2C(=O)CSc2ccccc2)cc1 (stereo not given)	·	·	·	·	-4.6%	·
COC(=O)C1=C(C(=O)OC)[C@@H]2N(C)c3ccccc3[C@@]23C[C@@H](C(=O)OC)N(S(=O)(=O)c2ccc4c(c2)OCCN4C)C3=N1	·	·	·	-5.5%[7.66 µM]	·	8.4%[9.22 µM]
COc1ccc(N2CCN(C(=O)c3sc4nc5n(c(=O)c4c3C)CCC5)CC2)cc1	·	·	·	·	7.7%	·
Cc1ccc(NC(=O)N/C=C/c2ccco2)cc1C	-0.5%	27.3%	18.0%	-0.9%	10.7µM*	-3.2%
Cc1ccc(NC(=O)c2ocnc2C)cc1Cl	?	?	3.16µM*	-14.3%	12µM*	14.1µM*
COc1ccc(C(=O)Nc2cnn(Cc3c(F)cccc3Cl)c2)cc1OC	5.4%	18.9%	16.1%	·	19µM*	·
O=C(c1ccco1)N1CCN(c2ccnc3cc(Cl)ccc23)CC1	-15.1%	-5.9%	-0.1%	6.7%	1.7%	-30.8%
COc1nc(Nc2ccc(C(C)C)cc2)nc(OC)n1	15.5%	24.7%	19.6%	-4.4%	?	?
Cc1ccc(NC(=O)c2sc3ccccc3c2Cl)nc1	?	3.55µM*	3.55µM*	-12.0%	0.269µM*	0.631µM*
O=C(c1cc(-c2ccccc2)nc2ccccc12)N1CCOCC1	0.5%	5.3%	9.9%	8.2%	?	-11.7%
C(=C\c1nc(-c2ccncc2)no1)/c1ccccc1	-0.8%	-2.6%	-13.6%	1.2%	-1.8%	·
C=CC1=C2C=C(C3CC3)N(c3ccc(OC)cc3)C=C2C(=O)C(C)(OC(=O)c2ccco2)C1=O (stereo not given)	·	·	·	-0.4%[7.66 µM]	·	13.5%[9.22 µM]
CC(Oc1ccc(Br)cc1)C(=O)NCc1cccnc1 (stereo not given)	·	·	·	-1.5%	·	·
Cc1cc(/C=C(/C#N)c2nc3ccccc3[nH]2)c(C)n1-c1cccc([N+](=O)[O-])c1	-1.0%	9.9%	5.3%	-4.7%	5.36µM*	-17.5%
O=C(c1ccccc1)c1cccc(NC(=O)c2ccco2)c1	?	25.3%	3.98µM*	-5.3%	26.9µM*	17.9%
COc1ccc2c(c1)CCc1sc(NC(=O)c3ccco3)nc1-2	?	25.2%	?	-6.3%	21.3µM*	9.8%
CNC(=O)[C@H]1O[C@@H](n2cnc3c(N)ncnc32)[C@H](O)[C@H]1O	·	·	·	-4.0%	·	4.9%
CCCCOCc1cc(CN2CCN(c3cccc(Cl)c3)CC2)c(O)c2ncccc12	·	·	·	·	1.1%	22.5%
Cc1ccc(-n2cc(CN3CCN(Cc4nccn4C)CC3)c(-c3ccc(F)cc3)n2)cc1	-5.2%	-3.9%	-5.2%	-2.0%	?	·
